# AMA1 RON2 block: AMA1-RON2 (P. falciparum) interaction inhibition | AlphaScreen AMA1-biotinylated RON2 peptide binding | Potency, µM (series often up to 58.2 µM), inactives show at the highest dose activity change, negative = inhibition, hits mostly inhibitors | hit rate 0.2% among 360,000 | AID 720542;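 also: 0% = vehicle wells and -100% = peptide control; nearly all actives have a fitted effect of over 45% in size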
#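 AMA1 (3D7) with his tag at 25 nM final met compounds first, then biotinylated RON2 peptide at 25 nM; detection used donor plus acceptor beads, 10 µg/mL apiece, read by AlphaScreen after 30 min at room temperature.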
# SARS PLpro yeast: blocks SARS-CoV papain-like protease in a yeast assay. hit rate 0.19% among 330,000. S. cerevisiae expressing SARS-CoV PLpro, growth rescue. Potency, µM (titrated, usually from 32.9 µM), inactives show top-dose activity, positive = growth rescue, actives largely listed as activators. AID 485353; calls by dose curve; also: 0% is about no effect; nearly all actives have a fitted effect of over 55% in size
# Pf growth 48h: P. falciparum growth inhibition at 48 hours (one generation). Potency, µM (series often up to 28.7 µM), for inactives: at the highest dose activity change, negative = inhibition, usual class: inhibitors. hit rate 5.9% among 310,000. AID 504832. P. falciparum luciferase growth in erythrocytes, 48 h; also: % is scaled to controls: 0 for no effect and ±100 for the full control effect
#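 Read-out is firefly luciferase luminescence from an integrated reporter in P. falciparum, so falling signal marks reduced parasite growth. Infected erythrocytes were at 2% hematocrit and 0.1% parasitemia (final) in Albumax-supplemented RPMI 1640.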
# HCV inhibitor: blocks hepatitis C virus | Potency, µM (top dose mostly 41.8 µM), for inactives: top-dose activity change, negative = inhibition, hits mostly inhibitors | AID 651820 | Huh7.5.1 HCVcc-Cre infection, luciferase reporter, 44 h | hit rate 3.4% among 340,000; also: % is scaled to controls: 0 for no effect and ±100 for the full control effect
#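 Infectious HCV cell culture screen: compound-treated cells (1,000/well, pre-plated 4 h) are infected with HCVcc-Cre at roughly 0.5 moi and grown 44 h. Infection is quantified by luciferase signal after 15 min substrate incubation at room temperature.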
# NS1 function inh: inhibitors of influenza NS1 protein function. Potency, µM (titrated, usually from 46.1 µM), without a hit: top-dose activity, positive = more growth. hit rate 0.4% among 270,000; calls by dose curve; also: actives are rising curves; nearly all actives have a fitted effect of over 50% in size
#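 Growth recovery, yeast-based: influenza A NS1 expressed in S. cerevisiae causes slow growth, and suppressors are detected by OD600. The parent strain without NS1 is used as positive control.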
# Pf growth 96h: P. falciparum growth inhibition at 96 hour, primary screen for plastid delayed-death inhibitors; P. falciparum luciferase reporter growth, 96 h; Potency, µM (doses to about 28.7 µM), inactives show at the highest dose activity change, negative = inhibition, hits mostly inhibitors; hit rate 6.9% among 320,000; AID 504834; also: % is scaled to controls: 0 for no effect and ±100 for the full control effect
#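 96 h incubation, 37 C, 5% CO2, of luciferase-reporter P. falciparum-infected RBCs (2% hematocrit, 0.05% parasitemia final) with test compounds; endpoint luminescence.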
# The depositor's hits bear a star; ? = inconclusive; . = no result shown; [ ] = another dose, or the depositor's remark. Only some compounds are listed: those with a hit (about 12% of all), similar ones and a draw of the others. Unless noted, calls follow the shape of the dose curve; as a rule, active = well fitted curve in the direction sought with a large enough effect; inconclusive = small, poorly fitted or top-dose-only effect, or another doubt; inactive = no such curve, though single readings can be large; an effect the other way counts as inactive or inconclusive. Potency is read from the fitted curve at half-maximal effect.
SMILES,AMA1 RON2 block,SARS PLpro yeast,Pf growth 48h,HCV inhibitor,NS1 function inh,Pf growth 96h
COc1cc(OC)cc(C(=O)NCC(=O)OC2CCCCC2=O)c1 (stereo not given),-1%,0%,?,8%,.,-29%
C[C@H]1[C@H](C)CC[C@]2(C(=O)O)CC[C@]3(C)C(=CC[C@@H]4[C@@]5(C)C[C@@H](O)[C@H](O)C(C)(C)[C@@H]5CC[C@]43C)[C@H]12,2%,7%,4%,0%[8.37 µM],14%,-1%
O=S(=O)(NCCc1csc(-c2cccnc2)n1)c1cccc(F)c1,0%,-5%,8%,4%,-52%,44%
Cn1cc(Cl)c(C(=O)N/N=C/c2ccc(OS(=O)(=O)c3ccccc3)cc2)n1,9%,25%,?,?,-22%,9.3µM*
Cc1ccc(OCCNC(=O)C(=O)NCc2ccco2)cc1,-4%,-1%,19%,-4%,-3%,19%
O=C(Cc1sc(-c2ccccc2Cl)nc1-c1ccccc1)Nc1ccc(F)cc1,8%,9%,?,7.9µM*,?,.
O=C(NC1CC1)C1CCN(S(=O)(=O)c2ccc(Cl)c([N+](=O)[O-])c2)CC1,-6%,-1%,?,13µM*,.,?
O=c1[nH]c(C2CCN(S(=O)(=O)c3ccc(S(=O)(=O)NC4CC4)cc3)CC2)nc2c1nnn2Cc1ccc(F)cc1,-24%,2%,?,8%,?,?
Cc1ccccc1NC(=O)c1sc2nc3c(c(-c4ccco4)c2c1N)CCC3,0%,-3%,?,4µM*,16%,?
C#CCOCCOCCOCCNc1nc(N2CCN(C(=O)[C@H](Cc3ccc(O)cc3)n3cc([C@@H](N)C(C)CC)nn3)CC2)nc(N2CCN(C(=O)[C@H](Cc3cc4ccccc4[nH]3)n3cc([C@@H](N)CC(C)C)nn3)CC2)n1 (stereo not given in full),-29%,-1%,2.9µM*,-10%,6%,?
CCOc1ccc(NC(=O)C2CCN(S(C)(=O)=O)CC2)cc1,22%,-4%,-5%,-4%,-4%,12µM*
CCN(CC)c1ccc(NC(=O)c2cnn(CC)c2)cc1,-19%,0%,?,?,0%,?
CSc1nc(N2CCOCC2)c2c3c(sc2n1)CCC3,0%,-4%,?,11µM*,-11%,15%
CCC1CN(C(=O)N2CCC(C(=O)NCc3ccco3)CC2)c2cc(C)ccc2O1 (stereo not given),-10%,23%,-24%,?,-4%,13µM*
O=C(Nc1ccc(C(=O)O)cc1)/C(=C\c1cccc([N+](=O)[O-])c1)NC(=O)c1ccc(Br)o1,0%,-3%,-17%,7%,.,?
CCCN(CCC)c1nc(Cl)nc(NCCN2CCOCC2)n1,-9%,2%,-7%,14µM*,.,225%
COc1ccc(S(=O)(=O)N2CCCCCC2)cc1NC(=O)Cc1ccccc1,-12%,0%,?,1%,.,-3%
CCC[C@H](Sc1nc(N)nc2nc[nH]c12)C(=O)O,.,.,.,.,-3%,.
COc1ccc(-c2nc(NC(=O)c3[nH]c(C)c(C(C)=O)c3C)sc2C)cc1,-16%,1%,-27%,1µM*,.,?
COc1cc(NC(=O)c2ccc(C(C)(C)C)cc2)c(OC)cc1NC(=O)CN1CCCCC1,-11%,1%,6.6µM*,-9%,2%,-3%
O=C(NCc1cccnc1)c1ccc2sc([C@H]3C[C@H](O)[C@@H](CO)O3)nc2c1,11%,.,.,.,.,.
C(=N\N1CCN(c2ccccn2)CC1)/c1cccc2ccccc12,14µM*,-1%,29%,?,2%,16%
c1ccc(CC2CCN(C3=Nc4cccc5cccc3c45)CC2)cc1,?,2%,?,11µM*,-141%,2%[5.75 µM]
CCOC(=O)N1CCC(NC(=O)c2cc3c(-c4ccc(OC)c(OC)c4)nn(C)c3s2)CC1,-9%,-8%,?,?,-35%,9.3µM*
O=S(=O)(c1ccc2c(c1)C(=NO)c1cc(S(=O)(=O)N3CCCCC3)ccc1-2)N1CCCCC1,7%,15%,8.3µM*,5µM*,-4%,?
SMILES,AMA1 RON2 block,SARS PLpro yeast,Pf growth 48h,HCV inhibitor,NS1 function inh,Pf growth 96h
CCCc1nc(N2CCN(S(=O)(=O)c3ccc(Cl)cc3)CC2)c2c(C)c(C)sc2n1,-12%,1%,?,14%,-1%,?
N#C/C(=C\c1ccc(C(=O)O)cc1)c1nc2sc3c(c2c(=O)[nH]1)CCCC3,109%,-1%,-7%,16%,15%,5%
N#Cc1ccc(CN2C(=O)NC3(CCCCCC3)C2=O)cc1,22%,-3%,14%,-14%,9%,20%
N=c1c(C(=O)NCc2ccc(F)cc2)cc2c(=O)n3ccccc3nc2n1CC1CCCO1 (stereo not given),-15%,1%,12µM*,?,2%,1%[5.75 µM]
NC(Cc1ccc(C(F)(F)F)cc1)c1csc(Nc2ccc(S(N)(=O)=O)cc2)n1 (stereo not given),47%,.,.,.,.,.
COc1cccc(CNC(=O)CCCc2nnc3n(C)c(=O)c4sccc4n23)c1,-6%,-1%,?,9%,-1%,-4%
COc1ccc(S(=O)(=O)N2CCCOC2CNC(=O)C(=O)NCc2ccccc2C)cc1 (stereo not given),0%,.,.,.,.,.
C=CCOc1ccc(Br)cc1CNC(C)(C)C,-1%,0%,-1%,?,2%,118%
COc1cc2c(cc1OC)C(Cc1ccc(O)cc1)NCC2 (stereo not given),19%,11%,2%,-3%,?,-22%
COC(=O)[C@H](CC(C)C)N(Cc1ccccc1)S(=O)(=O)N(Cc1ccc(OC)cc1)[C@@H](CC(C)C)C(=O)OC,-21%,-5%,.,-8%[8.37 µM],.,.
O=C(NC1CC2CCCC(C1)N2Cc1ccc(F)cc1)c1ccc(F)cc1 (stereo not given),32%,0%,?,6%,-8%,-21%
CCOC(=O)CC1COCCN1C(=O)CCc1nnc(-c2ccsc2)o1 (stereo not given),14%,1%,12%,16%,2%,-26%
Cc1sc2nc(CN3CCCC3)nc(N3CCN(S(=O)(=O)c4cccc(F)c4)CC3)c2c1C,23%,6%,8.3µM*,?,.,9.3µM*
C=CC[C@H](CC(=O)NCCO)C(=O)NC[C@@H](OC(=O)[C@H](CC=C)CC(=O)OC(C)(C)C)c1ccccc1,22%,-9%,.,-12%,.,.
COc1ccc(CCNC(=O)/C(C#N)=C/c2cccc(OCc3ccccc3)c2)cc1OC,?,9%,?,?,-22%,12µM*
c1ccc(CCNc2nc(-c3ccccn3)nc3ccccc23)cc1,-1%,-1%,1µM*,2.8µM*,-58%,1.7µM*
Cc1ccc(CS(=O)(=O)CC(C)(O)c2ccccc2)cc1 (stereo not given),0%,-1%,-6%,14%,3%,?

# Source: PubChem BioAssay
